Source: PubChem
p53null 32C tox: kills p53 null cells at the permissive temperature. H1299-neo p53 null cells, ATP luminescence, 24 h, 32C. Potency, µM (doses to about 46.1 µM), hits mostly cytotoxic. actives 0.62% (n = 55,000). AID 903; further: nearly all actives have a fitted effect of over 55% in size
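H1299-neo, 600 cells/well; overnight 37C; cpd up to 46 uM, 24 h at 32C; ATPlite luminescence after 20 min RT; normalized to DMSO (0%) and tamoxifen 100 uM (100% kill); Hill-fit AC50.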
DRV1 agonist: agonists of human resolvin D1 receptor DRV1 (GPR32). O75388. CHO-K1 GPR32 beta-arrestin PathHunter luminescence, 90 min; zero percent set by DMSO-only wells. activation, % at 76.9 µM. actives 2.5% (n = 48,000). AID 1346428;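 active means activation of at least 60% and not above a set upper limit, about 1 call in 100 departs from these limits; inconclusive means activation of 40% to 60%, or above that upper limit; inactive means activation under 40%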
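Readings come from a cell-based beta-arrestin complementation format: CHO-K1 GPR32 stable cells (2,500/well) treated 90 min with compounds, then beta-Gal substrate added for 1 h before chemiluminescence imaging.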
p53null 39C tox: selectivity test: cytotoxicity in p53 null cells, nonpermissive temperature. H1299 p53-null (neo) cells, 39C, ATPlite viability, 24 h. AID 904. actives 0.97% (n = 55,000). Potency, µM (titrated, usually from 46.1 µM), usual class: cytotoxic; further: nearly all actives have a fitted effect of over 50% in size
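Following overnight plating at 37C (600 cells/well), H1299-neo or H1299-p53A138V cells are dosed up to 46 uM. Incubation lasts 24 hr at 39C before ATP detection.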
NTMT1 inh: blocks human N-terminal methyltransferase 1 activity; Q9BV86; NTMT1 MTase-Glo SAH luminescence, purified enzyme; Potency, µM (top dose mostly 114 µM), most hits filed as inhibitors; actives 2.5% (n = 59,000); AID 1645870; further: nearly all actives have a fitted effect of over 65% in size
Target sequence (Q9BV86 whole entry, looked up): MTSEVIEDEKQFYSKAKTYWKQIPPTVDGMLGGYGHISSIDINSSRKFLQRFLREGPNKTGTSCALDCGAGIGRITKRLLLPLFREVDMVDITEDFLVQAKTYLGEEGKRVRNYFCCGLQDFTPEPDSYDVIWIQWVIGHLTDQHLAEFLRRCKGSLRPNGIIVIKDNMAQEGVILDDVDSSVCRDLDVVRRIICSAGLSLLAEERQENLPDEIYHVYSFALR
FH mod: Identification of activators of human fumarate hydratase by quantitative high-throughput screening; AID 1347055, 2019; FH coupled MDH/diaphorase resazurin fluorescence, 15 min; actives 0.22% (n = 54,000); Potency, µM (series often up to 79.9 µM), hits mostly inhibitors; further: the screen sought activators but most active calls are inhibition curves; nearly all actives have a fitted effect of over 45% in size
Target sequence (P07954 whole entry, looked up): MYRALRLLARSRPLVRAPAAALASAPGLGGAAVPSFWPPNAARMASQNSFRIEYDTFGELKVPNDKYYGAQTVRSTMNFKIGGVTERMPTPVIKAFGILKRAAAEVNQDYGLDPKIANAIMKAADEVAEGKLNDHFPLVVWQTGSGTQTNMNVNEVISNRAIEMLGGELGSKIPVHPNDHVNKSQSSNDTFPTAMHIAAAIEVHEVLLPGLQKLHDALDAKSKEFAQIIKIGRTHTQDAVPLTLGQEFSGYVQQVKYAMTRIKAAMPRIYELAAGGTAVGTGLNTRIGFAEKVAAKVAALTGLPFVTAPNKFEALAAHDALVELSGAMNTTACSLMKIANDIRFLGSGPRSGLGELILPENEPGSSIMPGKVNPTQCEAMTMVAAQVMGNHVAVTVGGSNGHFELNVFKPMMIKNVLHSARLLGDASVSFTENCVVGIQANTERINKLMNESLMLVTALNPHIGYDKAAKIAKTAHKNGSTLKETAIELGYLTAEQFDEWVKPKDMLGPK
GALC G270D act: enhancers of human galactocerebrosidase G270D mutant activity in cells; P54803; 145M-Twi-hGALC-G270D cells (Twitcher mouse brain line with human GALC G270D), HMU-beta-Gal fluorescence, 48 h; Potency, µM (top dose mostly 57.5 µM), usual class: activators; actives 0.1% (n = 45,000); further: nearly all actives have a fitted effect of over 65% in size
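Fluorogenic HMU-b-Gal hydrolysis (0.1 mM final, pH 5.2 citrate-phosphate with 1 mg/mL sodium taurocholate; carbonate stop buffer) measures mutant GALC activity after compound treatment of live 145M-Twi Twitcher brain cells stably carrying human GALC-G270D, with wild-type GALC line alongside; activation sought.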
A number is an active result; - = inactive; ? = inconclusive; . = no result given; ! = repeats disagree; [ ] = another dose, or the depositor's remark. The list is not random: actives were taken first. Their share in the collection is about 3.9%. Unless noted, the call rests on the fitted dose curve; in most records, active means well fitted curve in the direction sought with a large enough effect; inconclusive means small, poorly fitted or top-dose-only effect, or another doubt; inactive means no such curve, though single readings can be large; an effect the other way counts as inactive or inconclusive.

SMILES	p53null 32C tox	DRV1 agonist	p53null 39C tox	NTMT1 inh	FH mod	GALC G270D act
CCOC(=O)CSc1nc2ccc(NC(=O)c3ccccc3F)cc2s1	?	106.7	-	-	-	-
Cc1cc(NS(=O)(=O)c2ccc(NC(=O)COc3cc(C)c(Br)cc3C(C)C)cc2)no1	-	107	-	-	-	-
COc1cccc(NC(=O)Nc2cc(-c3cn4cccnc4n3)ccc2C)c1	-	-	?	?	-	-
C=CC(C)(C)c1[nH]c2ccccc2c1C1=C(O)C(=O)C(c2c[nH]c3c(CC=C(C)C)cccc23)=C(O)C1=O	.	.	.	39.8µM	-	.
COc1ccccc1NC(=O)CC1Sc2ccc(C(F)(F)F)cc2NC1=O (stereo not drawn)	-	64	-	-	-	-
FC(F)(F)c1ccccc1-c1nc(NCc2ccccc2)c2ccccc2n1	.	.	.	-	.	.
CCN(CCCOc1ccc2c(Nc3cc(CC(=O)Nc4cccc(F)c4)[nH]n3)ncnc2c1)CCOP(=O)(O)O	.	.	.	?	-	.
CCOc1ccc(CCNC(=O)Cn2c(-c3cccs3)cc3cc(F)ccc32)cc1OCC	-	112	-	-	-	-
CCCC(C)NC(=O)Cn1nc(-c2ccc(C)cc2)ccc1=O (stereo not drawn)	.	.	.	-	.	.
CCc1cnc2c(c1SC(C(C)=O)C(=O)N(C)C)c(=O)n(C)c(=O)n2C (stereo not drawn)	-	-	-	25.1µM	-	-
O=C(Nc1ccccn1)c1cc2ccccc2o1	4µM	.	5µM	.	.	.
CC(C)(C)OC(=O)N1CCN(c2ccc(OCc3ccc(-c4ccc(C#N)cc4)o3)cc2)CC1	.	.	.	-	.	.
O=C(O)c1ccc(NC(=O)c2cc3ccccc3o2)cc1	13µM	-	?	-	-	-
C=C1CC2C3(C)C(O)CC(=O)C(C)(C)C3C(O)C(OC(C)=O)C2(C)C2C(=O)OC(C)(C(=O)OC)C(=O)C12C (stereo not drawn)	.	.	.	-	-	.
COc1ccc(C(=O)NCCc2sc(-c3ccc(F)cc3)nc2C)cc1OC	-	-	-	-	-	-
CCCNS(=O)(=O)Nc1ncnc(OCCOc2ncc(Br)cn2)c1-c1ccc(Br)cc1	.	.	.	8.57µM!	-	.
Cn1nnnc1SCCNCc1ccc(OCc2ccccc2Cl)cc1	?	-	-	-	-	-
O=C(NCCc1nc2ccccc2n1CCOc1cccc([N+](=O)[O-])c1)C1CCCCC1	.	.	.	-	.	.
CCOc1ccccc1NC(=O)Nc1ccc2nc(N3CCN(C)CC3)cc(C)c2c1	?	-	18µM	-	?	-
O=C(Nc1ccc2oc(=O)ccc2c1)c1cc2ccccc2o1	-	.	-	.	.	.
CC1=C(C(=O)Nc2ccc(Cl)cc2)C(c2ccc(C(F)(F)F)cc2)n2nnnc2N1 (stereo not drawn)	-	65	-	-	-	-
Cc1cc(Nc2cccc(O)c2)c2cccc(Br)c2n1	-	119.3	-	-	-	-
CC(C)CC(=O)Nc1ccc(Cl)c(-c2nc3ccccc3[nH]2)c1	-	-	-	-	-	-
CCCN(CCC)CCCNC(=O)c1cc2c(=O)n(C)c3ccccc3c2s1	-	-	-	50.1µM	?	-
CN(C)CCNC(=O)C1CCN(Cc2cc3ccccc3n2Cc2ccccc2)CC1	-	64	-	?	-	-
SMILES	p53null 32C tox	DRV1 agonist	p53null 39C tox	NTMT1 inh	FH mod	GALC G270D act
O=C(Nc1ccc(Br)cc1)C1CCCN(S(=O)(=O)c2ccc(Br)s2)C1 (stereo not drawn)	-	81.9	-	-	-	-
COc1ccc(C(=O)COC(=O)CCCC(=O)Nc2ccc(C(C)=O)cc2)cc1	-	-	-	-	-	-
O=C(Nc1nc2c(F)cccc2s1)c1ccc2c(c1)OCCO2	4µM	-	?	-	-	-
Nc1nonc1C(=Nc1ccc(F)c(Cl)c1)NO	.	.	.	-	-	.
NC(=O)c1cccc2cn(-c3ccc([C@@H]4CCCNC4)cc3)nc12	.	.	.	32µM!	-	.
O=C1c2ccccc2C(=O)C1c1ccnc2ccccc12	?	.	16µM	.	.	.
Cc1nc2c(c(C)nn2-c2ccccc2)c(C)c1CCC(=O)Nc1ccc(F)cc1	-	-	-	-	-	-
COc1ccc(OC)c(NC(=O)CSc2n[nH]c(-c3ccccc3Cl)n2)c1	-	-	-	-	7.9µM	-
O=C(Nc1ccc([S+](=O)([O-])Nc2nccs2)cc1)c1ccccn1	.	.	.	-	.	.
Cc1ccc(NC(=O)/C=C/c2ccc(C)o2)c(C)c1	-	-	-	.	.	.
CCOc1ccc(S(=O)(=O)NCCc2c(C)[nH]c3c(Cl)cccc23)cc1C	-	-	-	-	?	-
Cc1ccccc1Sc1ccc(/C=C2\SC(=S)NC2=O)cc1[N+](=O)[O-]	.	.	.	25.1µM	28.2µM	.
Cc1ccc(-c2nc3ccccn3c2Nc2ccc3c(c2)OCO3)o1	-	-	-	16µM	?	-
C[C@H]1CN(C2COC2)CCN1c1ccc(Nc2cc(-c3ccnc(N4CCn5c(cc6c5CC(C)(C)C6)C4=O)c3CO)cn(C)c2=O)nc1	.	.	.	-	.	.
Cn1c(=O)c2c(nc(CN3CCN(C(=O)C4CC4)CC3)n2Cc2ccccc2Cl)n(C)c1=O	.	.	.	-	.	.
NC(=O)c1cccc2[nH]c(-c3ccc(C4CCCN4)cc3F)nc12 (stereo not drawn)	.	.	.	-	-	.
Nc1cc(-c2nc3ncccc3o2)ccc1Cl	-	.	-	.	.	.
CN(C)S(=O)(=O)c1ccc(C(=O)NC2CC(=O)N(c3ccc4c(c3)OCCO4)C2)cc1 (stereo not drawn)	-	-	-	89µM	-	-
O=C(Nc1cccc(OCc2cc(=O)n3c4c(sc3n2)CCCC4)c1)c1ccc(F)cc1	-	-	-	-	-	-
O=C(O)c1cc(O)c(O)c(O)c1	.	-	.	?	-	-
CC(=O)Nc1ccc(NC(=O)CCc2c(C)nc3c(c(C)nn3-c3ccccc3)c2C)cc1	-	-	?	-	-	-
COc1ccc(-c2nc(C)c(CCNC(=O)c3ccccc3Br)s2)cc1OC	-	-	-	-	-	-
CCCCC(CC)CNC(=O)c1ccc(Cn2c(=O)[nH]c3cc(OC)c(OC)cc3c2=O)cc1 (stereo not drawn)	-	-	13µM	-	-	-
COc1ccc(NC(=O)N2CCN3CCCCC3C2)cc1OC (stereo not drawn)	-	-	-	-	-	-
CCOc1ccc(CCNC(C)=O)cc1OCC	.	.	.	50µM	.	.
